According to PubChem BioAssay AID2289 (National Center for Advancing Translational Sciences (NCATS), 2010):
Several values for one entry are separate records, joined by “and”; a condition that tells them apart may be missing. Equal entries are not always repeated. About 3,300 (0.97%) of roughly 340,000 compounds were called active. About 9% were inconclusive and are not listed. Calls follow the shape of the dose curve; as a rule, active = well fitted inhibition curve with a large enough effect; inconclusive = small, poorly fitted or top-dose-only effect, or effect the other way; inactive = flat fitted curve, though single readings scatter. This is one part of the list.

Experiment: qHTS Assay for Modulators of miRNAs and/or Inhibitors of miR-21; also: nearly all actives have a fitted effect of over 55% in size
Settings: HeLa miR-21-FLuc reporter, luciferase luminescence, 48 h; actives lower the signal
Method in brief: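 Using DMEM plus 10% FBS, HeLa miR-21-FLuc cells are incubated with test compounds (final up to about 40uM) for 48 hours; firefly luciferase signal is then imaged following reagent-mediated lysis.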
Potency is read from the fitted curve at half-maximal effect.

Potency, active:
Cc1cc(O)c(C2=Nc3ccccc3SC(c3ccc(Cl)cc3)C2)c(=O)o1 (configuration not stated) 1.65 µM
Cc1ccc2c3c([nH]c2c1C)-c1nonc1CC3 7.36 µM
O=C1NC(=S)N/C1=C\c1ccc(N2CCOCC2)cc1 13.1 µM
Cc1ccc(-n2c(C)cc(/C=C3\SC(=O)NC3=O)c2C)cc1 1.47 µM
Cc1cc(N2CCOCC2)ccc1/C=C1/SC(=O)NC1=O 4.65 µM
COc1ccc(-n2c(C)cc(/C=C3\SC(=O)NC3=O)c2C)cc1 5.85 µM
Cc1ccc(/C=N/NC(=O)CSc2nc3ccccc3o2)cc1 11.7 µM
CCOc1cccc2cc(-c3csc(NC(=O)CCC(=O)NCCCN4CCC(C)CC4)n3)c(=O)oc12 1.17 µM
COc1ccc(Nc2oc(/C=C/c3ccccc3OC)nc2C#N)cc1 13.1 µM
CN(C)c1oc(/C=C/c2ccccc2)nc1C#N 5.85 µM
COc1ccccc1/C=C/c1nc(C#N)c(N(C)C)o1 927 nM and 1.65 µM
CCOc1ccc(/C=C/c2nc(C#N)c(N(C)C)o2)cc1 0.329 µM
CCN1C(=O)/C(=C/C=C2/SCCN2C)SC1=S 0.185 µM
CCCCN1C(=O)/C(=C/C=C2\SCCN2C)SC1=S 5.21 µM
CN1C(=O)/C(=C/C=C2\SCCN2C)SC1=S 0.464 µM
Cc1nc(NC(=O)c2cc3c(s2)CCCCC3)sc1C(=O)N(C)C 7.36 µM
Fc1cccc(C2NN=C(c3ccccc3)S2)c1 (configuration not stated) 0.585 µM
O=C1NN(c2ccccc2)C(=O)/C1=C/c1coc2ccccc2c1=O 4.65 µM
CC1CCCCN1Cc1c(O)ccc2c(=O)c(-c3ccc(Cl)cc3)coc12 (configuration not stated) 18.5 µM
Fc1ccc(OCc2cc(-c3ccccc3)no2)cc1 4.14 µM
COc1ccc(-c2cc(COc3ccccc3)on2)cc1 9.27 µM
CCCCNC(=O)c1nnn(-c2ccccc2)c1N 16.5 µM
C#CCN1C(=O)S/C(=C\c2ccc(-c3ccc(C(=O)O)cc3C)o2)C1=O 3.29 µM
CCN=C1S/C(=C\c2ccc(-c3cccc(C(=O)O)c3)o2)C(=O)N1CC 0.656 µM
CC(C)N1C(=O)S/C(=C\c2ccc(-c3ccc(Cl)c(C(=O)O)c3)o2)C1=O 0.293 µM
COC(=O)C(C)N1C(=O)S/C(=C\c2ccc(-c3ccc(C(=O)O)cc3C)o2)C1=O (configuration not stated) 6.56 µM
COc1ccc(OC)c2c(N3CC(C)OC(C)C3)cc(C(F)(F)F)nc12 (configuration not stated) 6.56 µM
O=C(Nc1ccccn1)c1sc2cccc(F)c2c1Cl 0.165 µM
Brc1cc(Br)c2nc(-c3ccc(N4CCOCC4)cc3)ccc2c1 14.7 µM
N#C/C(=C\c1cccnc1)c1nc2c(s1)CCCC2 2.61 µM
Cc1cc(NC(=O)CCSc2ccccc2)ccc1Br 16.5 µM
CCc1ccc(NC(=O)CSc2ccccn2)cc1 10.4 µM
CCc1ccc(NC(=O)CSc2nncn2-c2cccnc2)cc1 16.5 µM
CCc1ccc(NC(=O)CSc2ccc3nc(-c4ccc(OC)cc4)cn3n2)cc1 0.736 µM
Cc1ccc(NC(=O)CCSc2ccccn2)cc1 4.14 µM
Cc1cc(OCC(=O)N2CCCCCC2)ccc1[N+](=O)[O-] 5.85 µM
Cc1ccc(NC(=O)c2sccc2C)cc1[N+](=O)[O-] 4.14 µM
O=C(CCc1ccccc1)Nc1ccccc1[N+](=O)[O-] 14.7 µM
O=C(NC(=S)Nc1ccccc1[N+](=O)[O-])c1ccccc1 9.27 µM
O=C(Nc1ccccn1)Nc1ccccc1[N+](=O)[O-] 9.27 µM
Cc1cc(NC(=O)c2ccccc2[N+](=O)[O-])ccc1Br 7.36 µM
CC(C)COc1ccc(C(=O)Nc2ccccc2[N+](=O)[O-])cc1 8.26 µM
Cc1ccc(NC(=O)c2ccc(C(C)(C)C)cc2)cc1[N+](=O)[O-] 5.21 µM
Cc1ccc(NC(=O)C2C3CCCCC32)cc1[N+](=O)[O-] (configuration not stated) 13.1 µM
CC(C)(C)c1ccc(NC(=O)c2ccccc2)c([N+](=O)[O-])c1 0.736 µM
CC(C)(C)c1ccc(C(=O)Nc2ccc([N+](=O)[O-])cn2)cc1 0.464 µM
CC(C)(C)c1cc(NC(=O)c2cccc([N+](=O)[O-])c2)no1 1.47 µM
O=C(Nc1ccccn1)c1cc2cc([N+](=O)[O-])ccc2s1 0.826 µM
Clc1ccc(-c2noc(CN3CCOCC3)n2)cc1 16.5 µM
O=[N+]([O-])c1ccccc1OCCCOc1cccc2cccnc12 5.21 µM
c1ccc(OCCOc2cccc3cccnc23)cc1 13.1 µM
COc1cccc(OC)c1OCCCOc1cccc2cccnc12 7.36 µM
Brc1ccccc1OCCOc1cccc2cccnc12 11.7 µM
CC(C)Sc1nc(SCC(=O)O)c2c3c(sc2n1)COC(C)(C)C3 9.27 µM
COCCCNC(=O)C1CCN(C(=O)c2oc3cc4sc(N(C)C)nc4cc3c2C)CC1 14.7 µM
Cc1ccccc1NC(=S)c1ccc2ccccc2n1 7.36 µM
Cc1ccc(C)c(NC(=S)c2ccc3ccccc3n2)c1 1.65 µM
N/C(=N\OC(=O)COc1ccc2ccccc2c1Br)c1ccncc1 16.5 µM
N/C(=N\OC(=O)COc1ccc2ccccc2c1Br)c1ccccn1 7.36 µM
CCOC(=O)c1c(NC(=O)CN2CCN(C)CC2)sc(C(=O)Nc2ccccc2)c1C 18.5 µM
COc1cc(/C=N/NS(=O)(=O)c2ccc3ccccc3c2)ccc1OCc1ccc(C(=O)O)cc1 0.414 µM
COc1cc(/C=N/NS(=O)(=O)c2ccc(C)cc2)ccc1OCc1cccc(C(=O)O)c1 0.464 µM
Cc1cc(SCC(=O)Nc2nsc(-c3ccc(C(C)(C)C)cc3)n2)nc2ccccc12 2.33 µM
O=C(NC1CCCCC1)c1cc(-c2ccc(O)cc2)on1 2.93 µM
Cc1ccccc1-c1nnc(SCC(=O)N(C)c2ccccc2)o1 16.5 µM
CC(=O)c1c(C)nc(Nc2nc3ccccc3s2)nc1C 0.736 µM
CCOC(=O)N/N=C1\CCc2ccccc21 11.7 µM
Clc1ccccc1OCc1nnc(-c2ccccc2)o1 7.36 µM
CCCOC(=O)c1c(N)sc(C(=O)OCC)c1C 14.7 µM
Cc1cc(C)n2cc(CSc3nc4ccccc4s3)nc2n1 4.65 µM
O=C(COc1ccccc1Cl)Nc1ccc2c(c1)OCO2 1.85 µM
CCOc1ccc(/C=N/N(C)c2ccccc2)cc1OC 4.65 µM
Cc1ccc(OCCn2c(=O)n(C)c3ccccc32)cc1 7.36 µM
CC(=O)c1ccc(N2CCc3ccccc3C2)c([N+](=O)[O-])c1 9.27 µM
Cc1ccc2c(CN3CCC(C)CC3)cc(=O)oc2c1C 7.36 µM
O=C(NCCCn1ccnc1)c1cc(-c2ccccc2)on1 16.5 µM
Cc1cc(N/C=C/C(=O)c2ccccc2)ccc1Br 0.369 µM
Cc1cccc(-n2ncc3c(N4CCC5(CC4)OCCO5)ncnc32)c1 1.85 µM
Cc1ccc(-c2nc3ccccc3s2)cc1NC(=S)NC(=O)c1cccc2ccccc12 4.65 µM
CC(=O)c1sc(N/N=C\c2ccc(C)cc2)nc1C 3.29 µM
C/C(CC(=O)NCc1ccccc1Cl)=N/NC(=O)c1ccccn1 8.26 µM
CCc1ccc(N2C(=O)Cc3c2nc(N)c(C#N)c3N)cc1 16.5 µM
Cc1ccc(SCC(=O)c2ccc[nH]2)cc1 13.1 µM
COCCNC(=O)c1ccc2c(c1)ncn2-c1ccc(F)c(F)c1 16.5 µM
COc1ccc(CNc2nc3nc(C)c(Cl)c(C)n3n2)cc1 16.5 µM
C=CCOc1cccc(/C=C/c2nc3ccccc3c(=O)[nH]2)c1 0.826 µM
O=c1oc2ccccc2cc1-c1ccc(O)cc1 4.65 µM
CC(C)(C)CC(=O)Nc1nnc(-c2cccs2)s1 1.31 µM
O=C(Nc1cc2c(cc1Br)OCCO2)c1ccco1 6.56 µM
BrC(=C\c1ccccc1)/C=N/Nc1nc2ccccc2[nH]1 16.5 µM
Cc1ccccc1-c1nc2cc(NC(=O)C3CC3)ccc2o1 0.414 µM
COc1ccc(-c2csc(C3=C(O)CN(CCCN4CCCC4=O)C3=N)n2)cc1OC 16.5 µM
Cc1cc(N(C)C)ccc1N=Nc1ccc2ncccc2c1 1.65 µM
Cc1cc(C(=O)Nc2ccc3ccccc3c2)oc1C 0.293 µM
c1ccc(SCc2nc3ccccc3s2)nc1 3.69 µM
O=[N+]([O-])c1cc(/C=N\O)ccc1Oc1ccc(F)cc1 16.5 µM
CC(=O)Nc1ccc2c(c1)ncn2-c1ccccc1 7.36 µM
COc1ccc(CCn2nc(C)c([N+](=O)[O-])c2C)cc1 4.14 µM
CCCCSc1nc2ccccc2[nH]1 13.1 µM
CNC(=O)c1sc2nc(-c3ccc(OC)cc3)cn2c1C 0.736 µM
c1ccc(-c2nnc(-c3ccccc3)o2)cc1 1.31 µM
O=C(Nc1cccc2ccccc12)c1onc2c1CCCC2 5.85 µM
